This is an account of results in PubChem BioAssay (NCI).

A short description of experiment [1]: NCI Yeast Anticancer Drug Screen. Data for the rad50 strain (AID 155).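 Note: 0% = growth of vehicle-only cultures of the same strain.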 To be noted: S. cerevisiae rad50 strain growth inhibition, stronger effect = higher value. In short, it runs like this:
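Readout: growth inhibition relative to vehicle-treated cultures. Compound exposure was carried out in a genetically defined yeast strain deficient in DNA damage repair.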

Experiment [2] in a line: NCI Yeast Anticancer Drug Screen. Data for the mec2-1 strain (AID 157). To be noted: S. cerevisiae mec2-1 strain, stronger effect = higher value. In short, it runs like this:
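Vehicle-treated cultures served as reference for growth inhibition of compound-exposed mec2-1 yeast.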

The nature of experiment [3]: NCI Yeast Anticancer Drug Screen. Data for the sgs1 mgt1 strain (AID 161).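 Note: 0% = growth of cultures given vehicle only.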 The settings on record: S. cerevisiae sgs1 mgt1 strain, stronger effect = higher value. In short, it runs like this:
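Read-out: growth inhibition vs vehicle controls. Cells: mutant yeast strain deficient in DNA damage repair.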

The nature of experiment [4]: NCI Yeast Anticancer Drug Screen. Data for the cln2 rad14 strain (AID 165).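 Note: 0% = growth equal to vehicle treated cultures.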 To be noted: S. cerevisiae cln2 rad14 strain, stronger effect = higher value. In short, it runs like this: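 Each compound was tested on cln2 rad14 yeast. Inhibition of growth was calculated against vehicle-exposed controls.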
Experiment [5] is described as follows: NCI Yeast Anticancer Drug Screen. Data for the bub3 strain (AID 167). The settings on record: S. cerevisiae bub3 mutant strain, stronger effect = higher value. In a few lines:
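Readout: yeast growth inhibition, expressed relative to vehicle-only wells. The test organism is a mutant strain from a panel with lesions in DNA repair or checkpoint genes.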

Experiment [6] is described as follows: NCI Yeast Anticancer Drug Screen. Data for the mlh1 rad18 strain (AID 175). To be noted: S. cerevisiae mlh1 rad18 strain growth inhibition, stronger effect = higher value. In a few lines:
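Vehicle-treated cultures served as the reference for growth inhibition in a yeast strain carrying DNA damage repair alterations exposed to each compound.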

Setting [7] is: at 5.0 µM (retest, dose inferred, filed as 0.5).
The mark [8] stands for this setting: at 50.0 µM (retest, dose inferred, filed as 5.0).

About 79,000 compounds went through this panel and 15% of them were active in at least one assay; those are over-represented in the sample as a whole. Values without a mark were called inactive. Activity calls are given as the source filed them. Cut-off read from the data, not from the text of the source: active = growth inhibition above about 70%; inactive = the rest.

In the case of `N/C(=N\N=C/c1ccc(O)c(O)c1O)NO`, the growth inhibition was -2% in experiment [1] (setting [7]); 26% in experiment [1] (setting [8]); 41.1% in experiment [1] (at 50.0 µM); 5% in experiment [2] (setting [7]); 21% in experiment [2] (setting [8]); 17.8% in experiment [2] (at 50.0 µM). Also, the growth inhibition was -7% in experiment [3] (setting [7]); 8% in experiment [3] (setting [8]); 28.5% in experiment [3] (at 50.0 µM); -2% in experiment [4] (setting [7]); -6% in experiment [4] (setting [8]); 17.7% in experiment [4] (at 50.0 µM). The growth inhibition was -4% in experiment [5] (setting [7]); -3% in experiment [5] (setting [8]); 4.2% in experiment [5] (at 50.0 µM); -5% in experiment [6] (setting [7]); 7% in experiment [6] (setting [8]); 64.7% in experiment [6] (at 50.0 µM).

Regarding `Cn1c2nc(-[n+]3ccccc3)nc-2c([O-])n(C)c1=O`, the growth inhibition in experiment [1] (setting [7]) was 1%; in experiment [1] (setting [8]), 3%; in experiment [1] (at 50.0 µM) it was -15.8%; in experiment [2] (setting [7]), 3%; in experiment [2] (setting [8]), 7%; in experiment [2] (at 50.0 µM), -2.25%. For the same compound, the growth inhibition in experiment [3] (setting [7]) is -1%; in experiment [3] (setting [8]), 39%; in experiment [3] (at 50.0 µM), 2.1%; in experiment [4] (setting [7]), -2%; in experiment [4] (setting [8]), 7%; in experiment [4] (at 50.0 µM), 70% (active). Further, the growth inhibition is -1% in experiment [5] (setting [7]); 0% in experiment [5] (setting [8]); -6.95% in experiment [5] (at 50.0 µM); -1% in experiment [6] (setting [7]); 8% in experiment [6] (setting [8]); -8.75% in experiment [6] (at 50.0 µM).

Consider `Nc1ccc(S(=O)(=O)Nc2cc(Cl)cc(Cl)c2)cc1`, for which the growth inhibition in experiment [1] (setting [7]) was -4%; in experiment [1] (setting [8]) it was 92% (active); in experiment [1] (at 50.0 µM), 99.5% (active); in experiment [2] (setting [7]) it was -4%; in experiment [2] (setting [8]), 100% (active); in experiment [2] (at 50.0 µM), 97.2% (active). For the same compound, the growth inhibition in experiment [3] (setting [7]) was -4%; in experiment [3] (setting [8]), 99% (active); in experiment [3] (at 50.0 µM), 99.3% (active); in experiment [4] (setting [7]), -15%; in experiment [4] (setting [8]) it was 99% (active); in experiment [4] (at 50.0 µM) it was 97.3% (active). Further, the growth inhibition in experiment [5] (setting [7]) was 3%; in experiment [5] (setting [8]), 99% (active); in experiment [5] (at 50.0 µM), 99.2% (active); in experiment [6] (setting [7]), 1%; in experiment [6] (setting [8]), 99% (active); in experiment [6] (at 50.0 µM), 98.2% (active).

As to `Cc1ccc(N2C(=O)CSC2=S)cc1Br`, the growth inhibition in experiment [1] (setting [7]) is 7%; in experiment [1] (setting [8]) it was 46%; in experiment [1] (at 50.0 µM) it was 95.1% (active); in experiment [2] (setting [7]) it was 3%; in experiment [2] (setting [8]) it was 11%; in experiment [2] (at 50.0 µM), 93% (active). The growth inhibition is 4% in experiment [3] (setting [7]); 49% in experiment [3] (setting [8]); 94.9% (active) in experiment [3] (at 50.0 µM); -1% in experiment [4] (setting [7]); -11% in experiment [4] (setting [8]); 31.9% in experiment [4] (at 50.0 µM). For the same compound, the growth inhibition was -2% in experiment [5] (setting [7]); 24% in experiment [5] (setting [8]); 77.5% (active) in experiment [5] (at 50.0 µM); 3% in experiment [6] (setting [7]); 64% in experiment [6] (setting [8]); 95.2% (active) in experiment [6] (at 50.0 µM).

On to `CC(=O)OC(CCl)C(C)[N+](=O)[O-]` (stereo not given), for which the growth inhibition in experiment [1] (setting [7]) was 7%; in experiment [1] (setting [8]), 91% (active); in experiment [1] (at 50.0 µM) it was 90.8% (active); in experiment [2] (setting [7]) it was 5%; in experiment [2] (setting [8]) it was 96% (active); in experiment [2] (at 50.0 µM) it was 98.5% (active). Further, the growth inhibition in experiment [3] (setting [7]) is 7%; in experiment [3] (setting [8]), 75% (active); in experiment [3] (at 50.0 µM), 46.6%; in experiment [4] (setting [7]), 6%; in experiment [4] (setting [8]), 83% (active); in experiment [4] (at 50.0 µM) it was 36.9%. Further, the growth inhibition was 6% in experiment [5] (setting [7]); 99% (active) in experiment [5] (setting [8]); 97.7% (active) in experiment [5] (at 50.0 µM); 5% in experiment [6] (setting [7]); 86% (active) in experiment [6] (setting [8]); 43.4% in experiment [6] (at 50.0 µM).

For `COc1ccc2[nH]c3ccc4cc[n+](CCN5CCC(C6CCN(CC[n+]7ccc8ccc9[nH]c%10ccc(OC)cc%10c9c8c7)CC6)CC5)cc4c3c2c1`, the growth inhibition in experiment [1] (setting [7]) is 69%; in experiment [1] (setting [8]) it was 98% (active); in experiment [1] (at 50.0 µM), 90.4% (active); in experiment [2] (setting [7]), 57%; in experiment [2] (setting [8]), 98% (active); in experiment [2] (at 50.0 µM), 93.5% (active). For the same compound, the growth inhibition in experiment [3] (setting [7]) was 29%; in experiment [3] (setting [8]), 98% (active); in experiment [3] (at 50.0 µM) it was 90.1% (active); in experiment [4] (setting [7]) it was 34%; in experiment [4] (setting [8]), 96% (active); in experiment [4] (at 50.0 µM), 91.1% (active). Moreover, the growth inhibition was 22% in experiment [5] (setting [7]); 96% (active) in experiment [5] (setting [8]); 91.1% (active) in experiment [5] (at 50.0 µM); 77% (active) in experiment [6] (setting [7]); 97% (active) in experiment [6] (setting [8]); 90.5% (active) in experiment [6] (at 50.0 µM).

Turning to `CN(Cc1cnc2nc(N)nc(N)c2n1)c1ccc(C(=O)NC(CCC(=O)O)C(=O)O)c(Cl)c1Cl` (stereo not given), the growth inhibition in experiment [1] (setting [7]) was -4%; in experiment [1] (setting [8]) it was 79% (active); in experiment [1] (at 50.0 µM) it was 94.2% (active); in experiment [2] (setting [7]) it was 41%; in experiment [2] (setting [8]), 98% (active); in experiment [2] (at 50.0 µM), 98.2% (active). The growth inhibition in experiment [3] (setting [7]) is -5%; in experiment [3] (setting [8]), 55%; in experiment [3] (at 50.0 µM), 85.5% (active); in experiment [4] (setting [7]) it was -8%; in experiment [4] (setting [8]), -13%; in experiment [4] (at 50.0 µM) it was -11.2%. In addition, the growth inhibition in experiment [5] (setting [7]) is -21%; in experiment [5] (setting [8]), 64%; in experiment [5] (at 50.0 µM), 77.5% (active); in experiment [6] (setting [7]), 13%; in experiment [6] (setting [8]) it was 82% (active); in experiment [6] (at 50.0 µM), 88.2% (active).

On to `C=C1CC(c2ccc(OCCCN3C(=O)c4ccccc4C3=O)cc2)OC1=O` (stereo not given), for which the growth inhibition in experiment [1] (setting [7]) was 33%; in experiment [1] (setting [8]), 71% (active); in experiment [1] (at 50.0 µM) it was 10.1%; in experiment [2] (setting [7]) it was 30%; in experiment [2] (setting [8]), 82% (active); in experiment [2] (at 50.0 µM), -3.6%. Moreover, the growth inhibition in experiment [3] (setting [7]) is 28%; in experiment [3] (setting [8]), 67%; in experiment [3] (at 50.0 µM), 15%; in experiment [4] (setting [7]), 23%; in experiment [4] (setting [8]) it was 63%; in experiment [4] (at 50.0 µM) it was 29.1%. The growth inhibition in experiment [5] (setting [7]) is 33%; in experiment [5] (setting [8]), 80% (active); in experiment [5] (at 50.0 µM), 8.8%; in experiment [6] (setting [7]), 34%; in experiment [6] (setting [8]), 86% (active); in experiment [6] (at 50.0 µM) it was -6%.

As to `O=c1c(Cl)cc2nc3ccccc3sc-2c1Cl`, the growth inhibition in experiment [1] (setting [7]) is 21%; in experiment [1] (setting [8]), 72% (active); in experiment [1] (at 50.0 µM), 84% (active); in experiment [2] (setting [7]), 42%; in experiment [2] (setting [8]), 84% (active); in experiment [2] (at 50.0 µM) it was 6.5%. Further, the growth inhibition in experiment [3] (setting [7]) is 33%; in experiment [3] (setting [8]) it was 79% (active); in experiment [3] (at 50.0 µM) it was 83.8% (active); in experiment [4] (setting [7]), 1%; in experiment [4] (setting [8]), 54%; in experiment [4] (at 50.0 µM), -0.05%. Moreover, the growth inhibition is 38% in experiment [5] (setting [7]); 85% (active) in experiment [5] (setting [8]); 80.5% (active) in experiment [5] (at 50.0 µM); 55% in experiment [6] (setting [7]); 87% (active) in experiment [6] (setting [8]); 83% (active) in experiment [6] (at 50.0 µM).

Turning to `COC(=O)/C(=C\c1cn(C(C)=O)c2ccccc12)P(=O)(OC)OC`, the growth inhibition in experiment [1] (setting [7]) is 9%; in experiment [1] (setting [8]), 21%; in experiment [1] (at 50.0 µM), 41.8%; in experiment [2] (setting [7]), 5%; in experiment [2] (setting [8]), 70% (active); in experiment [2] (at 50.0 µM), 62.6%. The growth inhibition is 2% in experiment [3] (setting [7]); 51% in experiment [3] (setting [8]); 70.8% (active) in experiment [3] (at 50.0 µM); 31% in experiment [4] (setting [7]); 38% in experiment [4] (setting [8]); 63.9% in experiment [4] (at 50.0 µM). The growth inhibition in experiment [5] (setting [7]) is -24%; in experiment [5] (setting [8]), 73% (active); in experiment [5] (at 50.0 µM) it was 78.5% (active); in experiment [6] (setting [7]), 16%; in experiment [6] (setting [8]) it was 69%; in experiment [6] (at 50.0 µM), 75.8% (active).
